The values below come from ChEMBL document CHEMBL1157539, “Thousands of chemical starting points for antimalarial lead identification” (Nature, 2010).

The term Inhibition denotes the percentage by which the read-out fell short of the control.

The assay deals with HepG2. Briefly: GSK_TCMDC: Percent inhibition of human HepG2 cell line. Test compounds present at 10uM. In kind it is functional.
`COc1c(C2CCN(CCCCNC(=O)c3noc(-c4ccc(C#N)cc4)n3)CC2)ccc2c1CCCC2` returned an Inhibition of 32%.

Regarding `COc1ccc(-c2cccc(NC(=O)c3cccc(C#N)c3)c2)cc1CN1CCNCC1.O=C(O)C(F)(F)F`, the Inhibition is given as 27%.

Regarding `CCNc1cc(C(=O)N[C@@H](Cc2ccccc2)[C@H](O)CN[C@H](C)c2ccccc2)cc(N2CCCC2=O)c1`, the Inhibition was determined as 0%.

The compound `Cl.Clc1ccc(OCCC2CCN(CCCCCCCN3CCC(CCOc4ccc(Cl)c(Cl)c4)CC3)CC2)cc1Cl` returned an Inhibition of 100%.

Turning to `COc1cc(Cc2cnc(N)nc2N)cc(OCCCOc2ccccc2)c1OC`, the Inhibition turned out to be 7%.

`COc1ccc2nc(N3CCN(C(=O)OC(C)(C)C)CC3)nc(NCCCc3ccccc3)c2c1` returned an Inhibition of 9%.

For `CN1CCCN(Cc2cccc(-c3cccc(NS(=O)(=O)c4cccc5cccnc45)c3)c2)CC1.O=C(O)C(F)(F)F`, the Inhibition is listed as 21%.

The compound `Cl.N=C1C=C(N)C(=O)c2ccccc21` had an Inhibition of 99%.

Turning to `COc1ccc(CNc2nc(NCc3ccc(C(F)(F)F)cc3)c3cc(OC)c(OC)cc3n2)cc1OC`, the Inhibition turned out to be 80%.

Take `O=C(/C=C/c1ccc(I)cc1)NCCCCCN1CCC(c2c[nH]c3ccccc23)CC1`: the Inhibition was found to be 43%.

As for `COc1ccc(CCn2c(=N)c(C(=O)NCc3ccccc3)cc3c(=O)n4ccccc4nc32)cc1`, the Inhibition is recorded as 14%.

Turning to `COc1ccccc1N1CCN(C(C(=O)NCc2ccc3c(c2)OCO3)c2ccc3c(c2)OCCCO3)CC1` (stereo unspecified), the Inhibition worked out at 15%.

On to `Cc1cc(C(=O)CN2C(=O)NC3(CCCc4ccccc43)C2=O)c(C)n1Cc1ccco1` (stereo unspecified), for which the Inhibition is reported as 11%.

Take `Cc1cccc(/C=C/C(=O)NC2CCC(N3CCC(c4ccccc4C)CC3)CC2)c1` (stereo unspecified): the Inhibition turned out to be 67%.

Compound `CCN(CC)CC(O)CNc1c2ccc([N+](=O)[O-])cc2nc2cc(OC)c(OC)cc12.Cl` (stereo unspecified) registered an Inhibition of 78%.

The compound `CCC[C@@H](/C=N/N(C)C(=O)OC(C)(C)C)NC(=O)[C@H](CC(C)C)NC(=O)c1cc2cccc(OC)c2o1` came in with an Inhibition of 5%.

`O=C(O)C(F)(F)F.c1cc(CNCCN2CCNCC2)cc(-c2ccc(-c3nc4ccccc4[nH]3)cc2)c1` returned an Inhibition of 3%.

For `O=C(C=Cc1cn(-c2ccccc2)nc1-c1cccs1)N1CCN(c2ccncc2)CC1`, the Inhibition turned out to be 31%.

`Cc1noc(C)c1-c1cccc(CNCc2ccc(-c3cccc(-c4nc5cccc(C)c5[nH]4)c3)cc2)c1.O=C(O)C(F)(F)F`: the Inhibition is reported as 24%.

Turning to `Cc1ccccc1C(=O)Nc1cccc(-c2nc3ncccn3c2C)c1`, the Inhibition was found to be 0%.

`Cl.Nc1ccc(Nc2ccnc3ccc(C(F)(F)F)cc23)cc1O` came in with an Inhibition of 1%.

In the case of `CN1CCN(CC(=O)Nc2ccc(-c3csc(-c4nc5ccccc5[nH]4)c3)cc2)CC1`, the Inhibition came out at 6%.

`O=C(Nc1ccccc1F)NC1CCN(c2ccnc(Nc3ccc(F)cc3)n2)C1` (stereo unspecified): the Inhibition was found to be 0%.

Compound `CCN(CC)C(=O)C1CCCN(c2cc(C)nc(Nc3ccc(Cl)cc3)n2)C1` (stereo unspecified) had an Inhibition of 13%.

Turning to `CN(c1ccc(NC(=O)Nc2cc(C(F)(F)F)ccc2F)cc1)c1ccnc(NCCN2CCOCC2)n1.O=C(O)C(F)(F)F`, the Inhibition worked out at 67%.

Compound `O=S(=O)(Nc1cccc(CCN2CCC(N3CCCCC3)CC2)c1)c1ccc(Cl)cc1` returned an Inhibition of 18%.

Consider `CN(C)CCNC(=O)c1csc(Nc2ccc(Cl)c(Cl)c2)n1`, for which the Inhibition is 4%.

The compound `SC(=Nc1ccc2c(c1)OCCO2)NN=Cc1ccccn1` yielded an Inhibition of 55%.

Take `CN(C)CCOc1cc(NC(=O)Nc2ccc(-c3ccncc3)c(Cl)c2)ccc1I`: the Inhibition was 43%.

Compound `O=C(Nc1cccc(-c2ccc(-c3nc4cc(C(F)(F)F)ccc4[nH]3)cc2)c1)c1c[nH]cn1` came in with an Inhibition of 16%.

As to `Cc1cc(C(F)(F)F)n2nc(C(=O)N(Cc3cncn3Cc3cccc(F)c3)CC3CC3)cc2n1`, the Inhibition is on record as 0%.
